# Calls of active or inactive are those of the source. Rule for the calls: active = hit-call score of the fitted dose curve at least 0.9, where 1 is the maximum; inactive = score below 0.9.
# What was measured:
# [1] = read-out: Human Leukocyte Antigen - DR isotype (HLADR), HLA-DRA (gene 3122); assay: BSK_3C_HLADR: BioMAP Diversity Plus: 3C Assay for Human Leukocyte Antigen - DR isotype (HLADR) Biomarker Activity (AID 2283019); details: primary human endothelial cells (HUVEC); actives raise or lower the signal;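 for outcome: ELISA of cell-surface HLA-DR on HUVEC 24 h after dosing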
# Method in brief: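 Primary human umbilical vein endothelial cells (3C system) were dosed with compound and cell-surface HLA-DR was quantified by ELISA at 24 h. Activity was fitted bidirectionally against DMSO as negative control and baseline.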
# [2] = BSK_3C_Vis: BioMAP Diversity Plus: 3C Assay for Morphology Visualization (AID 2283025); details: primary human endothelial cells (HUVEC);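 note: fitted both ways so gain or loss versus DMSO counts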;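 for AC50: light microscopy image of cell morphology used as background control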
# Method in brief: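 Human umbilical vein endothelial cell morphology was inspected by light microscopy 24 h after chemical dosing; scored bidirectionally relative to DMSO.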
# [3] = read-out: Vascular endothelial growth factor receptor 2 (Homo sapiens) (UniProt P35968); assay: BSK_4H_VEGFRII: BioMAP Diversity Plus: 4H Assay for Vascular endothelial growth factor receptor 2 (VEGFR2) Biomarker Activity (AID 2283031); details: primary human endothelial cells (HUVEC); actives raise or lower the signal
# Method in brief: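 Primary human umbilical vein endothelial cells in the BioMAP 4H system were dosed with test chemical, and 24 h later VEGFRII was measured by ELISA. Activity was fitted bidirectionally against DMSO as negative control and baseline.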
# [4] = read-out: Low-density lipoprotein receptor (LDLR), LDLR (gene 3949); assay: BSK_CASM3C_LDLR: BioMAP Diversity Plus: CASM3C Assay for Low-density lipoprotein receptor (LDLR) Biomarker Activity (AID 2283045); details: primary human coronary artery smooth muscle cells; actives raise or lower the signal;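 note: LDLR protein level on the cell surface quantified by ELISA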
# [5] = read-out: Monokine induced gamma interferon (MIG), CXCL9 (gene 4283); assay: BSK_CASM3C_MIG: BioMAP Diversity Plus: CASM3C Assay for Monokine induced gamma interferon (MIG) Biomarker Activity (AID 2283048); details: primary human coronary artery smooth muscle cells; actives raise or lower the signal;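 note: MIG protein level measured by ELISA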
# [6] = read-out: Intercellular Adhesion Molecule 1 (ICAM1), ICAM1 (gene 3383); assay: BSK_KF3CT_ICAM1: BioMAP Diversity Plus: KF3CT Assay for Intercellular Adhesion Molecule 1 (ICAM1) Biomarker Activity (AID 2283067); details: primary human keratinocytes with fibroblasts; actives raise or lower the signal
# Method in brief: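 Human keratinocyte plus foreskin fibroblast primary co-culture was exposed to chemical for 24 h. ICAM-1 was then quantified by ELISA, and the data were fit bidirectionally against DMSO as the negative control and baseline.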
# [7] = read-out: Transforming growth factor beta 1 (TGFb1), TGFB1 (gene 7040); assay: BSK_KF3CT_TGFb1: BioMAP Diversity Plus: KF3CT Assay for Transforming growth factor beta 1 (TGFb1) Biomarker Activity (AID 2283072); details: primary human keratinocytes with fibroblasts; actives raise or lower the signal
# Method in brief: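 Human keratinocyte/foreskin fibroblast co-culture; TGF-b1 measured by ELISA 24 h after dosing, fitted bidirectionally versus DMSO. Cytotoxicity checked in parallel cultures by total protein (SRB staining, 560 nm).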
# [8] = read-out: C-C motif chemokine 2 (Homo sapiens) (UniProt P13500); assay: BSK_KF3CT_MCP1: BioMAP Diversity Plus: KF3CT Assay for Monocyte Chemoattractant Protein 1 (MCP1/CCL2) Biomarker Activity (AID 2283073); details: primary human keratinocytes with fibroblasts; actives raise or lower the signal
# Method in brief: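 Human keratinocyte plus foreskin fibroblast primary co-culture exposed to chemical for 24 h. MCP-1 levels measured by ELISA. Bidirectional curve fitting relative to DMSO negative control as baseline.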
# [9] = read-out: E-selectin (Homo sapiens) (UniProt P16581); assay: BSK_LPS_Eselectin: BioMAP Diversity Plus: LPS Assay for Eselectin Biomarker Activity (AID 2283077); details: primary human HUVEC with PBMC; actives raise or lower the signal
# Method in brief: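 Human umbilical vein endothelial cells co-cultured with peripheral blood mononuclear cells under LPS stimulation; E-selectin measured by ELISA 24 h after chemical dosing. Activity fitted bidirectionally against DMSO as negative control and baseline.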
# [10] = read-out: CD40, CD40 (gene 958); assay: BSK_SAg_CD40: BioMAP Diversity Plus: SAg Assay for CD40 Biomarker Activity (AID 2283088); details: primary human HUVEC with PBMC; actives raise or lower the signal
# Method in brief: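 Human umbilical vein endothelial cells co-cultured with PBMC; CD40 levels measured by ELISA with fluorescence read-out 24 h after chemical dosing. Gain or loss of signal fitted bidirectionally against DMSO baseline.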
# [11] = read-out: Interleukin-8 (IL8), CXCL8 (gene 3576); assay: BSK_SAg_IL8: BioMAP Diversity Plus: SAg Assay for Interleukin-8 (IL8) Biomarker Activity (AID 2283094); details: primary human HUVEC with PBMC; actives raise or lower the signal
# Method in brief: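 Human umbilical vein endothelial cells co-cultured with PBMC, stimulated with superantigen; IL-8 measured by ELISA 24 h after chemical dosing. Bidirectional fitting versus DMSO; SRB staining in parallel cultures tracks cytotoxicity.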
# [12] = BSK_SAg_Proliferation: Cell Proliferation Assessment in the BioMAP Diversity Plus: SAg Assay (AID 2283095); details: primary human HUVEC with PBMC
# Method in brief: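 Human umbilical vein endothelial cells co-cultured with PBMC; sulforhodamine B total-protein staining (0.1% SRB after 10% TCA fixation, absorbance 560 nm) at 96 h in sub-confluent culture. Fitted bidirectionally against DMSO.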
# [13] = BSK_SAg_SRB: Viability Assessment in the BioMAP Diversity Plus: SAg Assay (AID 2283096); details: primary human HUVEC with PBMC;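 note: cells read one day after compound addition; hits may be either gain or loss of signal compared with DMSO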
# Method in brief: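 Total protein by sulforhodamine B staining, 24 h after dosing, in HUVEC–PBMC co-culture; DMSO-referenced bidirectional fitting.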
# [14] = BSK_BT_PBMCCytotoxicity: PBMC Cytotoxicity Assessment in the BioMAP Diversity Plus: BT Assay (AID 2284225); details: primary human B cells with PBMC;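 note: PBMC viability measured by Alamar Blue dye reduction fluorescence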
# Method in brief: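 PBMC (75,000/well) pretreated with compound 1 h, then activated with SEB and TSST-1 (20 ng/mL each final), incubated 90 h; Alamar Blue added 6 h, fluorescence read at 546/580 nm. Fitted relative to DMSO.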
# [15] = BSK_BT_Bcell_Proliferation: Viability Assessment in the BioMAP Diversity Plus: BT Assay for B cell Proliferation (AID 2284227); details: primary human B cells with PBMC
# Method in brief: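 SRB-based protein staining (0.1% SRB after 10% TCA fixation, 560 nm) quantifies proliferation in human B cells co-cultured with PBMC, 72 h post-dosing, with signal gain scored relative to DMSO negative control.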
# [16] = read-out: Interleukin 6 (IL6), IL6 (gene 3569); assay: BSK_BT_xIL6: BioMAP Diversity Plus: BT Assay for Interleukin 6 (IL6) Biomarker Activity (AID 2284228); details: primary human B cells with PBMC
# Method in brief: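 Human B cell plus PBMC co-culture exposed to test chemical for 24 h; secreted IL-6 quantified by Luminex xMAP bead assay. Activity fitted in the positive direction against DMSO as negative control and baseline.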
# [17] = read-out: Interleukin 17A (IL17A), IL17A (gene 3605); assay: BSK_BT_xIL17A: BioMAP Diversity Plus: BT Assay for Interleukin 17A (IL17A) Biomarker Activity (AID 2284229); details: primary human B cells with PBMC
# Method in brief: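 B cells co-cultured with PBMC were exposed to test chemicals, and secreted IL-17A was quantified 24 h after dosing by Luminex xMAP bead immunoassay. Activity was fitted in the gain direction against DMSO as baseline.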
# [18] = read-out: Collagen IV, COL4A1 (gene 1282); assay: BSK_MyoF_CollagenIV: BioMAP Diversity Plus: MyoF Assay for Collagen IV Biomarker Activity (AID 2284247); details: primary human lung fibroblasts
# Method in brief: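 Primary human lung fibroblasts (MyoF system) dosed 24 h; Collagen IV measured by ELISA. Activity fitted in positive direction against DMSO; cytotoxicity tracked by SRB total-protein staining in parallel cultures.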
# [19] = read-out: Matrix Metallopeptidase 1 (MMP1), MMP1 (gene 4312); assay: BSK_MyoF_MMP1: BioMAP Diversity Plus: MyoF Assay for Matrix Metallopeptidase 1 (MMP1) Biomarker Activity (AID 2284268); details: primary human lung fibroblasts
# Method in brief: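 ELISA readout of MMP1 in primary human lung fibroblast cultures, 24 h post-dosing. Gain of signal versus DMSO vehicle control defines activity. Parallel SRB staining (0.1% after 10% TCA fixation, 560 nm) flags overt cytotoxicity.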
# [20] = read-out: TIMP metallopeptidase inhibitor 1 (TIMP1), TIMP1 (gene 7076); assay: BSK_MyoF_TIMP1: BioMAP Diversity Plus: MyoF Assay for TIMP metallopeptidase inhibitor 1 (TIMP1) Biomarker Activity (AID 2284269); details: primary human lung fibroblasts
# Method in brief: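 Fibroblasts from human lung are dosed with chemical, cultured 24 h, and assayed for TIMP-1 by ELISA. Increases over the DMSO baseline are scored, with SRB total-protein staining run in parallel for cytotoxicity.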
# Chain of E-selectin (Homo sapiens) (P16581 whole entry, looked up): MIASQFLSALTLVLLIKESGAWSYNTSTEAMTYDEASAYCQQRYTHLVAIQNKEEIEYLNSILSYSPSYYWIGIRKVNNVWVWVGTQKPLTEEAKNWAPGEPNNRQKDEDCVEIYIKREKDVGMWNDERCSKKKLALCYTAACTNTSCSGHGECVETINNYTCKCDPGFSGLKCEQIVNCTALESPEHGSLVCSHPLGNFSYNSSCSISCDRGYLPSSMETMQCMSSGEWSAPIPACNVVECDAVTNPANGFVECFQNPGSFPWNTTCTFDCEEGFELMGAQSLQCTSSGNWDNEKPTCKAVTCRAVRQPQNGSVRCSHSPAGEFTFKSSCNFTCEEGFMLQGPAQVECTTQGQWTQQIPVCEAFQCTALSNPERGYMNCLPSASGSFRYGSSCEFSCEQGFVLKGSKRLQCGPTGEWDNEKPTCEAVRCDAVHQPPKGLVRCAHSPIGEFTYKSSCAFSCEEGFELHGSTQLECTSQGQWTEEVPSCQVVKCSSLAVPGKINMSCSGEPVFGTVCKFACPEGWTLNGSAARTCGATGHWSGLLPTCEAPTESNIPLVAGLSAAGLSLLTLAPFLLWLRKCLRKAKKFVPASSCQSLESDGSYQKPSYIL
compound,measurement,setting,value
C=CC(=O)OCC(CC)CCCC (stereo unspecified),AC50,[1],31.9 µM (active)
same,outcome,[2],inactive
same,outcome,[3],inactive
same,outcome,[4],inactive
same,outcome,[5],inactive
same,outcome,[6],inactive
same,AC50,[7],0.164 µM (active)
same,outcome,[8],inactive
same,outcome,[9],inactive
same,outcome,[10],inactive
same,outcome,[11],inactive
same,outcome,[12],inactive
same,outcome,[13],inactive
same,outcome,[14],inactive
same,outcome,[15],inactive
same,outcome,[16],inactive
same,outcome,[17],inactive
same,outcome,[18],inactive
same,outcome,[19],inactive
same,outcome,[20],inactive
O=[N+]([O-])O,outcome,[1],inactive
same,outcome,[3],inactive
same,outcome,[4],inactive
same,outcome,[5],inactive
same,outcome,[6],inactive
same,outcome,[8],inactive
same,outcome,[9],inactive
same,outcome,[10],inactive
same,outcome,[11],inactive
same,outcome,[12],inactive
same,outcome,[13],inactive
O=c1[nH]c(Cl)c(Cl)cc1Cl,outcome,[1],inactive
same,outcome,[2],inactive
same,outcome,[3],inactive
same,outcome,[4],inactive
same,outcome,[5],inactive
same,outcome,[6],inactive
same,outcome,[7],inactive
same,outcome,[8],inactive
same,outcome,[9],inactive
same,outcome,[10],inactive
same,outcome,[11],inactive
same,outcome,[12],inactive
same,outcome,[13],inactive
same,outcome,[14],inactive
same,outcome,[15],inactive
same,outcome,[16],inactive
same,outcome,[17],inactive
same,outcome,[18],inactive
same,AC50,[19],20 µM (active)
same,outcome,[20],inactive
Cc1ccc(OP(=O)(Oc2ccc(C)cc2)Oc2ccc(C)cc2)cc1 (tested in a mixture with another compound),AC50,[1],20 µM (active)
same,AC50,[2],37.5 µM (active)
same,outcome,[3],inactive
same,outcome,[4],inactive
same,outcome,[5],inactive
same,outcome,[6],inactive
same,AC50,[7],4.81 µM (active)
same,outcome,[8],inactive
same,outcome,[9],inactive
same,AC50,[10],20 µM (active)
same,AC50,[11],10.6 µM (active)
same,AC50,[12],9.42 µM (active)
same,AC50,[13],20 µM (active)
same,AC50,[14],5.41 µM (active)
same,outcome,[15],inactive
same,AC50,[16],13.2 µM (active)
same,AC50,[17],14.1 µM (active)
same,outcome,[18],inactive
same,AC50,[19],27.6 µM (active)
same,outcome,[20],inactive
Oc1cc(Cl)ccc1Cl,outcome,[1],inactive
same,outcome,[2],inactive
same,outcome,[3],inactive
same,outcome,[4],inactive
same,outcome,[5],inactive
same,outcome,[6],inactive
same,outcome,[7],inactive
same,outcome,[8],inactive
same,outcome,[9],inactive
same,outcome,[10],inactive
same,outcome,[11],inactive
same,outcome,[12],inactive
same,outcome,[13],inactive
same,outcome,[14],inactive
same,outcome,[15],inactive
same,outcome,[16],inactive
same,outcome,[17],inactive
same,outcome,[18],inactive
same,outcome,[19],inactive
same,outcome,[20],inactive
Nc1ccc(-c2ccc(N)c(N)c2)cc1N,outcome,[2],inactive
same,outcome,[3],inactive
same,outcome,[4],inactive
same,AC50,[7],26.6 µM (active)
same,outcome,[8],inactive
same,outcome,[9],inactive
same,outcome,[10],inactive
same,outcome,[11],inactive
same,outcome,[12],inactive
same,outcome,[13],inactive
same,outcome,[14],inactive
same,outcome,[15],inactive
same,outcome,[16],inactive
same,outcome,[17],inactive
same,outcome,[18],inactive
same,outcome,[19],inactive
same,outcome,[20],inactive
O=C(CCl)c1ccccc1,AC50,[1],3.04 µM (active)
same,AC50,[2],4.12 µM (active)
same,outcome,[3],inactive
same,AC50,[4],33 µM (active)
same,AC50,[5],10.5 µM (active)
same,AC50,[6],21.3 µM (active)
same,AC50,[7],25.7 µM (active)
same,AC50,[8],32 µM (active)
same,AC50,[9],6.13 µM (active)
same,AC50,[10],5.77 µM (active)
same,AC50,[11],5.88 µM (active)
same,AC50,[12],1.06 µM (active)
same,AC50,[13],14 µM (active)
